# The full list was thinned out, with hits kept by preference.
# PRC2 inh: EZH2/PRC2 methyltransferase inhibitors, primary screen, biochemical, DELFIA time-resolved fluorescence, single point. inhibition, % at 12.5 µM. Histone-lysine N-methyltransferase EZH2 (Homo sapiens), Q15910. actives 0.35% (n = 57,000). PRC2 H3K27 methylation, DELFIA TRF, 1 h;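 active = mean inhibition of replicates at least 50% and every single replicate also reaching 50%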;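 note: dimethyl H3K27 on biotinylated H3 21-44 peptide detected by antibody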
# Numbers stand for hits; n = inactive.
SMILES,PRC2 inh
c1cnc(SCCCCOc2ccc3c(c2)CCC3)nc1,54
O=c1c2ccccc2nc(-c2ccco2)n1CCN1CCOCC1,n
COc1ccc(Cl)cc1N1CCN(CCCNC(=S)Nc2ccc(Cl)cc2C)CC1,n
COc1ccc(C(=O)CSc2n[nH]c(-c3ccccc3)n2)cc1[N+](=O)[O-],n
COc1ccc(N(C(=O)C2CCCCC2)S(=O)(=O)c2cccc3cccnc23)cc1,n
N#Cc1c(-c2ccco2)nc(SCC(=O)Nc2ccc(I)cc2)[nH]c1=O,54
COc1cc(C2Oc3c(O)ccc([C@@H]4Oc5cc(O)cc(O)c5C(=O)[C@H]4O)c3C2CO)ccc1O (stereo partly specified),n
CCOc1cccc(NC(=O)C2CC(=O)N(/N=C(\C)c3ccc(Br)s3)C(=N)S2)c1 (stereo unspecified),91.7
CCN1CSC(=S)N(CC)C1,n
Cc1nnc(SCC(=O)Nc2ccc(C)c([N+](=O)[O-])c2)s1,n
COc1ccccc1NC(=O)CSc1nc(C)cc(C(F)(F)F)n1,n
COc1cc(-c2nnc(SCC(=O)c3ccc(Cl)cc3)n2C)cc(OC)c1OC,n
COc1cc(OC)c2c(c1O)OC(c1ccccc1)CC2=O (stereo unspecified),72
O=C1C[C@@H](c2ccccc2)Oc2cc(O)cc(O)c21,n
COc1cccc(C#Cc2cnc3c(c2)C(=O)N([C@@H](C)CO)C[C@H](C)[C@H](CN(C)C(=O)C2CCC2)O3)c1,n
CC(C)(C)ONC(=O)c1ccc(-n2cc(C(=O)NO)nn2)cc1,n
CC(=O)c1cccc(NC(=O)CN2C(=O)c3ccccc3S2(=O)=O)c1,n
Oc1ccc([C@H]2Oc3cc(O)cc(O)c3C[C@H]2O)cc1,n
COc1ccc(COC[C@]23N=C4Sc5ccc([N+](=O)[O-])cc5C(=O)N4[C@H](c4ccccc4O2)[C@H]3CO)cc1,n
CCc1ccc(OCC(=O)Nc2cc(OC)ccc2OC)c(Br)c1,n
COc1cc(OC)cc(-c2nnc(SCC(=O)Nc3sc4c(c3C#N)CCCC4)o2)c1,68
C[C@@H]1O[C@@H](OC[C@H]2O[C@@H](OCCc3ccccc3)[C@H](O)[C@@H](O)[C@@H]2O)[C@H](O)[C@H](O)[C@H]1O,52
O=C(Oc1ccc([C@@H]2Oc3cc(O)cc(O)c3C[C@H]2O)cc1O)c1cc(O)c(O)c(O)c1,99
CCCCC/C=C\C/C=C\C/C=C\C/C=C\CCCCCC(=O)O,n
O=C(CCCCCC(=O)N/N=C/c1cc(O)ccc1O)NO,n
SMILES,PRC2 inh
Brc1ccc2nc(NCc3ccccn3)nc(-c3ccccc3)c2c1,n
Cc1ccc(NC(=O)CSc2nc3ccccc3s2)cc1Cl,n
Cc1cc(=O)oc2cc(NC(=S)NCc3cccnc3)ccc12,n
O[C@@H]1[C@@H](O)[C@H](OC/C=C/c2ccccc2)O[C@H](CO[C@@H]2OC[C@H](O)[C@H](O)[C@H]2O)[C@H]1O,90
Cc1ccc(-n2c(SCC(=O)Nc3cccc(C)c3C)nnc2-c2ccncc2)cc1C,n
CC(=O)Nc1ccc(NC(=O)CN(C)S(=O)(=O)c2ccc(Cl)cc2)cc1,n
COc1ccc(S(=O)(=O)NCC2CCCO2)cc1-c1nnc2c3ccccc3c(C)nn12 (stereo unspecified),n
C[C@H](CO)N1C[C@H](C)[C@H](CN(C)Cc2ccc(-c3ccccc3)cc2)Oc2ccc(NS(=O)(=O)c3cccs3)cc2C1=O,n
O=C(CSc1nnc(-c2ccc(Br)cc2)o1)Nc1ccccc1Cl,n
O=C(CCc1nc(-c2ccccc2Cl)no1)Nc1cccc([N+](=O)[O-])c1,n
O=C(CSc1nnc2ccccn12)Nc1c(Cl)cc(Cl)cc1Cl,n
Cc1cc(OCc2nc3ccccc3s2)ccc1NC(=O)Nc1cccc(Cl)c1,n
C[C@@H]1CC[C@]2(C(=O)O)CC[C@]3(C)C(=CCC4[C@@]5(C)CC[C@@H](O)[C@](C)(C(=O)O)C5CC[C@]43C)C2[C@H]1C (stereo partly specified),n
COc1ccc(-c2ccc(CCC(=O)O)n2-c2ccc(Br)cc2)cc1,n
COc1ccc(CCNC(=S)N2CCN(C(=O)c3ccco3)CC2)cc1OC,n
